A short description of experiment [1]: qHTS assay to identify aromatase inhibitors - cell viability counter screen (AID 743084).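 Note: cells stimulated with testosterone during compound exposure; nearly all actives have a fitted effect of over 55% in size.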
In experiment [2] the target is Aryl hydrocarbon receptor (Homo sapiens) (UniProt P35869). The experiment can be described thus: qHTS assay to identify small molecule that activate the aryl hydrocarbon receptor (AhR) signaling pathway (AID 743085).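 For activation: HG2L7.5c1 human HepG2 liver cells with stably integrated DRE-driven firefly reporter; series mostly up to about 70 µM.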 Note: nearly all actives have a fitted effect of over 15% in size. Note: potency is the fitted concentration of half-maximal effect. In a few lines: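 A multiplexed format paired cell viability (CellTiter-Fluor fluorescence) with AhR-dependent luciferase output (ONE-Glo luminescence) in the same wells of HepG2 DRE-luc cells after 24 h compound exposure at 37C.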

A short description of experiment [3]: qHTS assay to identify small molecule that activate the aryl hydrocarbon receptor (AhR) signaling pathway - cell viability counter screen (AID 743086).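 Note: HepG2 liver cells carrying the AhR DRE luciferase reporter; series mostly up to about 70 µM; nearly all actives have a fitted effect of over 45% in size.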 In a few lines: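 HepG2-AhR-luc (HG2L7.5c1) cells, 4000/well, treated 24 h at 37 C with compound; viability measured as CellTiter-Fluor fluorescence after 30 min in the same wells as the luciferase read.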
Background: In qHTS, concentration-response curves come from the screen itself.

For experiment [4], the target named is Peroxisome proliferator-activated receptor gamma (Homo sapiens) (UniProt P37231). The experiment can be described thus: qHTS assay to identify small molecule agonists of the peroxisome proliferator-activated receptor gamma (PPARg) signaling pathway (AID 743094; active = well fitted activation curve with a large enough effect in the signal ratio in the repeat runs, not every such curve was filed as active; the % refers to the signal ratio). The gist of the method:
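Agonism was assessed in a beta-lactamase reporter system, HEK293H cells with a stably integrated UAS-bla construct under PPARg control; the 17 h treatment at 37C preceded a 1 h room-temperature FRET substrate read.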

For experiment [5] the target is unchanged. As to the kind of experiment: qHTS assay to identify small molecule antagonists of the peroxisome proliferator-activated receptor gamma (PPARg) signaling pathway (AID 743191; calls by dose curve; note: series mostly up to about 63 µM; nearly all actives have a fitted effect of over 30% in size). In a few lines:
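GeneBLAzer PPARg UAS-bla HEK293H cells, 5 h post-plating, exposed to compounds 17 h at 37C. LiveBLAzer B/G FRET substrate added for 1 h at room temperature; beta-lactamase reporter read by fluorescence intensity.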

Experiment [6] in a line: qHTS assay to identify small molecule antagonists of the peroxisome proliferator-activated receptor gamma (PPARg) signaling pathway - cell viability counter screen (AID 743194). Note: nearly all actives have a fitted effect of over 55% in size. In a few lines:
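Cytotoxicity counter screen in PPARg-bla HEK293H cells, same wells as reporter assay. Compounds plus 50 nM rosiglitazone (final) for 17 h at 37 C, then viability read by CellTiter-Glo luminescence.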

Experiment [7] can be described thus: qHTS assay for small molecule agonists of the antioxidant response element (ARE) signaling pathway (AID 743202; active = well fitted activation curve with a large enough effect in the signal ratio in the repeat runs, not every such curve was filed as active; the % refers to the signal ratio; note: potency is the fitted concentration of half-maximal effect). In a few lines: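 HepG2 ARE-bla reporter line, 2,000 cells/well; 5 h preincubation 37 C/5% CO2; compound (DMSO) 16 h 37 C; B/G FRET substrate 2 h RT; fluorescence intensity.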
Experiment [8] is described as follows: qHTS assay for small molecule agonists of the antioxidant response element (ARE) signaling pathway - cell viability counter screen (AID 743203; calls by dose curve; note: nearly all actives have a fitted effect of over 55% in size). The gist of the method: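 ATP content via CellTiter-Glo luminescence served as the viability measure. Cells: ARE-bla HepG2, 2,000 per well. Exposure: 16 hrs, 37C/5% CO2.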
Experiment [9] can be described thus: qHTS assay for small molecule activators of the heat shock response signaling pathway - cell viability counter screen (AID 743209). Note: nearly all actives have a fitted effect of over 50% in size. The gist of the method:
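Compounds dissolved in DMSO were added to overnight-plated HSE-bla HeLa cells and left 5 h at 37 C. Cell viability was quantified by luminescence using CellTiter-Glo.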

Experiment [10] is described as follows: qHTS assay for small molecule activators of the heat shock response signaling pathway (AID 743210; active = well fitted activation curve with a large enough effect in the signal ratio in the repeat runs, with a control signal flat, not every such curve was filed as active; the % refers to the signal ratio;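 note: HeLa cells with beta-lactamase reporter driven by heat shock elements; series mostly up to about 63 µM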). In a few lines:
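Beta-lactamase reporter read-out: FRET substrate fluorescence after 2.5 h at RT, following 5 h compound treatment at 37 C of HeLa cells carrying HSE-driven bla reporter; quantitative HTS format.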

Where “and” joins values, the source holds several entries; their conditions need not be identical. Equal values may be shown once. Records with an inconclusive call do not appear. Where a structure was tested more than once in an assay, its records may differ in their call. Calls of active or inactive are those of the source. Unless noted, calls come from the whole dose curve; as a rule, active = well fitted curve in the direction sought with a large enough effect in the repeat runs; inconclusive = weak or mixed curves; inactive = no such curve, though single readings can be large; an effect the other way counts as inactive or inconclusive.

Sequence of Peroxisome proliferator-activated receptor gamma (Homo sapiens) (P37231 whole entry, looked up): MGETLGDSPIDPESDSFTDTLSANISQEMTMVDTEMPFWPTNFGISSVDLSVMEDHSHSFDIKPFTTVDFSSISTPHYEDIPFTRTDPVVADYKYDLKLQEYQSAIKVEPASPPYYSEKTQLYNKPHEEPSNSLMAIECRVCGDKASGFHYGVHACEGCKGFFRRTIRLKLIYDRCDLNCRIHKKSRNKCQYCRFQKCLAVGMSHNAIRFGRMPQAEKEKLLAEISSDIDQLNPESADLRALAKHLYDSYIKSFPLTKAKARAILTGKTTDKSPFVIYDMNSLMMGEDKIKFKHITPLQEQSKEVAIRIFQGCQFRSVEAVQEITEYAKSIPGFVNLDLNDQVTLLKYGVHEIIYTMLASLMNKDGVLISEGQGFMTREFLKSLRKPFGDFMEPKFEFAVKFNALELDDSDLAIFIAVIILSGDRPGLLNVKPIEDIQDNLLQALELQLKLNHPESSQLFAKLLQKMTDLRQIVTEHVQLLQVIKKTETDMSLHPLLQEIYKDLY
Sequence of Aryl hydrocarbon receptor (Homo sapiens) (P35869 whole entry, looked up): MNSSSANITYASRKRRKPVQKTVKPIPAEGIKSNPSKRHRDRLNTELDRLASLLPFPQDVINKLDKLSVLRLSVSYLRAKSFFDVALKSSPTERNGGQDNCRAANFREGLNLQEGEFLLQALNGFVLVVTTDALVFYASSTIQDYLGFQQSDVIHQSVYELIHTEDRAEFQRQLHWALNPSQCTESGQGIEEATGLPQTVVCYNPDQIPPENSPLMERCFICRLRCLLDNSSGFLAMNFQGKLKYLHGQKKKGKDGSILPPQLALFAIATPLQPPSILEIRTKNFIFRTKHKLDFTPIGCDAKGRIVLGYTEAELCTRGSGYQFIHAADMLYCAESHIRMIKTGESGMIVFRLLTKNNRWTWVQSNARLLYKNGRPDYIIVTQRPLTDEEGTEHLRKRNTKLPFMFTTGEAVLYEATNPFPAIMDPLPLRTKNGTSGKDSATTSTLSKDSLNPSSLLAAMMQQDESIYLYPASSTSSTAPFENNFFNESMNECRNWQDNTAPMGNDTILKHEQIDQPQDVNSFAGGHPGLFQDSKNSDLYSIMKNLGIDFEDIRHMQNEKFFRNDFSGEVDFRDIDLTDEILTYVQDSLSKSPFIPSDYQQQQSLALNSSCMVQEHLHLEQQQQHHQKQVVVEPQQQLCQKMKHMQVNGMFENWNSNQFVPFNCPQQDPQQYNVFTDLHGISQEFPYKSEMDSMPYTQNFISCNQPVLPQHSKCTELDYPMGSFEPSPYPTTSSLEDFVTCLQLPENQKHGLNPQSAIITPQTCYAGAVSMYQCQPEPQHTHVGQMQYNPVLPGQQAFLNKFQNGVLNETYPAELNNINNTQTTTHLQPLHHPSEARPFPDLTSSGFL

As for `CCOP(=S)(OCC)Oc1cnc2ccccc2n1`, the result in experiment [1], in experiment [3], in [4], in experiment [6], in [8] and in experiment [9] was inactive. The outcome in experiment [10] was inactive. In addition, the Potency result in experiment [2] is “inactive and 10.9 µM (active)”. Moreover, the Potency entry in experiment [5] and in experiment [7] was “inactive” each time.

In the case of `O=S(=O)(c1ccc(Cl)cc1)c1cc(Cl)c(Cl)cc1Cl`, the result in [1], in experiment [3], in [4], in [6], in [8] and in experiment [9] was inactive. Further, the Potency result in [2] and in experiment [7] was “inactive” each time.

Take `O=C(NC(=O)c1c(F)cccc1F)Nc1cc(Cl)c(OC(F)(F)C(F)C(F)(F)F)cc1Cl` (stereo not drawn): the outcome in [1], in experiment [3], in [4], in experiment [6], in [8] and in experiment [9] was inactive. Besides, the compound was classed as inactive in experiment [10]. The Potency entry in experiment [2] was “inactive”.

On to `CC(NC(C)(C)C)C(=O)c1cccc(Cl)c1` (stereo not drawn), for which the compound was called inactive in [1], in [3], in [6], in experiment [8] and in [9]. Besides, the Potency entry in [2] and in experiment [7] was “inactive” each time.

`CC(C)(C)C(O)(CCc1ccc(Cl)cc1)Cn1cncn1` (stereo not drawn): the outcome in experiment [1], in experiment [3], in experiment [6], in experiment [8], in [9] and in [10] was inactive. For the same compound, the Potency result in experiment [2] and in [5] was “inactive” each time.

On to `CN(C)[C@@H]1C(=O)C(C(N)=O)=C(O)[C@@]2(O)C(=O)C3=C(O)c4c(O)cccc4[C@@](C)(O)[C@H]3C[C@@H]12`, for which the outcome in experiment [1], in experiment [3], in experiment [4], in experiment [6], in [8] and in [9] was inactive. In addition, the outcome in experiment [10] was inactive. Besides, the Potency entry in experiment [2] is “inactive”.

Turning to `CN1C(=O)CN=C(c2ccccc2)c2cc(Cl)ccc21`, the call in experiment [1], in experiment [3], in [6], in experiment [8], in experiment [9] and in experiment [10] was inactive. For the same compound, in experiment [7], the Potency entry is “inactive”.

In the case of `CCCCN(CCCC)SN(C)C(=O)Oc1cccc2c1OC(C)(C)C2`, the result in experiment [1], in experiment [3], in experiment [4], in [8], in [9] and in [10] was inactive. The Potency entry in [2] and in experiment [7] was “inactive” each time.

Turning to `CCNc1nc(NC(C)(C)C)nc(SC)n1`, the compound was classed as inactive in [1], in experiment [3], in experiment [4], in experiment [6], in [8] and in experiment [9]. Besides, the result in [10] was inactive. Moreover, the Potency in experiment [2] was 1.52 µM (active). The Potency entry in experiment [5] was “inactive”.

`C=CCO`: the call in [1], in experiment [3], in experiment [6], in experiment [8] and in [9] was inactive. For the same compound, the Potency result in experiment [2] and in experiment [7] was “inactive” in each case.

Turning to `[N-]=[N+]=[N-]`, the compound was classed as inactive in experiment [1], in experiment [3], in experiment [4], in experiment [6], in experiment [8] and in [9]. Further, in experiment [10], the result was inactive. In experiment [5], the Potency result was “inactive”.

As to `c1ccc2c(c1)Oc1ccccc1O2`, the compound was classed as inactive in [1], in [3], in experiment [6], in experiment [8], in [9] and in [10]. Moreover, the Potency entry in experiment [2] and in experiment [7] was “inactive” in each case.

For the compound `C1CN2CCN1CC2`, the compound was classed as inactive in [1], in [3], in experiment [4], in experiment [6], in [8] and in [9]. In experiment [10], the result was inactive. For the same compound, the Potency result in [2], in experiment [5] and in experiment [7] was “inactive” throughout.

Consider `CC1C=[C-]C=C1.[C-]#[O+].[C-]#[O+].[C-]#[O+].[Mn]`, for which the result in [1], in experiment [3], in [4], in [6], in [8] and in experiment [9] was inactive. Moreover, the call in experiment [10] was inactive. Besides, the Potency entry in experiment [2], in experiment [5] and in experiment [7] was “inactive” each time.

As for `NCC(O)c1ccc(O)cc1` (stereo not drawn), the result in experiment [1], in experiment [3], in [4], in experiment [6], in [8] and in experiment [9] was inactive. For the same compound, in experiment [10], the result was inactive. The Potency result in experiment [2] and in experiment [7] was “inactive” each time.

As for `c1ccc2c(c1)oc1ccccc12`, the call in experiment [3], in experiment [6], in experiment [8], in experiment [9] and in experiment [10] was inactive. Also, the Potency entry in experiment [7] was “inactive”.

`Nc1ccc(Br)cc1`: the call in [1], in experiment [3], in experiment [4], in [6], in experiment [8] and in experiment [9] was inactive. Moreover, in experiment [10], the compound was called inactive. Also, in experiment [2], the Potency is 61 µM (active) and 21.7 µM (active). Further, the Potency result in [7] is “inactive”.

As for `COc1ccc2c3c1O[C@H]1[C@@H](O)C=C[C@H]4[C@@H](C2)N(C)CC[C@@]341`, the result in experiment [1], in [3], in experiment [4], in experiment [6], in experiment [8] and in experiment [9] was inactive. In addition, in [10], the result was inactive. Besides, the Potency entry in experiment [2] is “inactive”. The Potency in experiment [7] is 26.9 µM (active).

Take `CNC(=O)Oc1ccccc1OC(C)C`: the result in experiment [1], in experiment [3], in experiment [4], in [6], in [8] and in experiment [9] was inactive. Besides, the call in [10] was inactive. Moreover, the Potency result in experiment [2] and in experiment [7] was “inactive” throughout.

For `Cn1cc(-c2ccccc2)c(=O)c(-c2cccc(C(F)(F)F)c2)c1`, the Potency result in experiment [2], in [5] and in experiment [7] was “inactive” throughout. In addition, the compound was classed as inactive in experiment [3], in [4], in experiment [6], in experiment [8], in experiment [9] and in [10].

Take `O=c1[nH]c2ccccc2c(=O)o1`: the compound was classed as inactive in experiment [1], in [3], in [4], in [6], in experiment [8] and in [9]. Also, the compound was called inactive in experiment [10]. In addition, the Potency result in experiment [2] and in [7] was “inactive” in each case.

For `CC(C)(C)OOC(C)(C)C`, the compound was classed as inactive in experiment [1], in experiment [3], in experiment [4], in [6], in experiment [8] and in experiment [9]. Moreover, the compound was called inactive in [10]. Further, the Potency entry in [2] and in experiment [7] was “inactive” each time.

On to `CON(C)C(=O)Nc1ccc(Cl)c(Cl)c1`, for which the compound was called inactive in experiment [1], in experiment [3], in experiment [4], in experiment [6], in experiment [8] and in experiment [9]. For the same compound, in [10], the outcome was inactive. Moreover, in experiment [2], the Potency is 21.8 µM (active) and 27.3 µM (active). The Potency entry in experiment [7] is “inactive”.

`CCCC1COC(Cn2cncn2)(c2ccc(Cl)cc2Cl)O1` (stereo not drawn): the compound was classed as inactive in experiment [1], in experiment [3], in [4], in experiment [6], in experiment [8] and in experiment [9]. In addition, the result in [10] was inactive. The Potency in experiment [2] was 34.4 µM (active). Besides, in [5], the Potency result is “inactive”.

Turning to `CCOC(=O)c1ccccc1C(=O)OCC`, the compound was called inactive in experiment [1], in [3], in experiment [4], in [6], in experiment [8] and in experiment [9]. For the same compound, the compound was classed as inactive in experiment [10]. Moreover, the Potency result in [5] and in experiment [7] was “inactive” throughout.

On to `CCC(C)(CC)c1cc(NC(=O)c2c(OC)cccc2OC)on1`, for which the compound was classed as inactive in [1], in experiment [3], in [4], in experiment [6], in experiment [8] and in experiment [9]. In addition, in experiment [10], the compound was called inactive. Also, the Potency in [2] was 61.3 µM (active).

For `COC(=O)NC(=S)Nc1ccccc1NC(=S)NC(=O)OC`, the compound was classed as inactive in experiment [1], in experiment [3], in [4], in experiment [6], in experiment [8] and in experiment [9]. In addition, in [10], the result was inactive. For the same compound, in experiment [5], the Potency result is “inactive”.

The values are drawn from PubChem BioAssay (Tox21).
